Reference: PubChem BioAssay (NCI)
This is part of a sample that, as a whole, favours compounds with a hit. Of some 79,000 tested, about 15% had one in any assay. A number with no mark means an inactive call. Active and inactive are the calls of the source. Cut-off read from the data, not from the text of the source: active = growth inhibition above about 70%; inactive = the rest.

Experiment: NCI Yeast Anticancer Drug Screen. Data for the mec2-1 strain (AID 157)
Details: S. cerevisiae mec2-1 strain, hits give high values
Protocol: Growth inhibition of yeast strains with defined genetic alterations is measured as a screen for potential anti-cancer activity. Selected strains with alterations in DNA damage repair or cell cycle control were exposed to compounds and growth inhibition was measured relative to vehicle treated controls. The strain used in this assay is mec2-1

[1] = at 5.0 µM (retest, dose inferred, filed as 0.5)
[2] = at 50.0 µM (retest, dose inferred, filed as 5.0)

Compound	growth inhibition [1]	growth inhibition [2]	growth inhibition (at 50.0 µM)
O=C(CN1CCCC1)Nc1nc(-c2ccc(Cl)cc2)cs1	37%	53%	35.7%
COC(=O)C1(C)CCc2c(ccc3cccc(OC)c23)C1=O (configuration not stated)	0%	98% (active)	21%
Cc1nn(-c2ccc(S(=O)(=O)[O-])cc2)c([O-])c1N=[N+](C)c1ccc(-c2ccc(N=Nc3ccc4c(S(=O)(=O)[O-])cc(S(=O)(=O)[O-])c(N)c4c3[O-])c([O-])c2)cc1[O-].[Cu+2].[Cu+2].[Na+]	-3%	-17%	18.9%
Cc1cccc(C)c1N=Nc1c(C)nc(N)nc1-c1ccccc1	12%	95% (active)	96.4% (active)
CCC(COS(=O)(=O)c1ccc(C)cc1)(COS(=O)(=O)c1ccc(C)cc1)COS(=O)(=O)c1ccc(C)cc1	-3%	0%	4.35%
O=C1C=CCCCC1(c1ccccc1)c1ccccc1	0%	14%	70.3% (active)
Oc1ccc(O)c2nc3ccccc3nc12	3%	97% (active)	33.8%
O=C(NCCCN1CCN(CCCNC(=O)c2cc(-c3ccccc3)nc3ccccc23)CC1)c1cc(-c2ccccc2)nc2ccccc12	30%	95% (active)	88.7% (active)
Cc1nc(Nc2ccc(Cl)cc2)sc1C(=O)NNC(=S)NN	-9%	64%	88% (active)
Cc1ccc(NC(=O)CCCC(=O)C(C#N)c2ccccc2C)cc1C (configuration not stated)	-2%	3%	11.4%
CCCCCCCOc1ccc(C=O)cc1OC	-1%	35%	44%
Cc1c(C(=O)O)nc(C(Br)(Br)Br)[nH]c1=O	20%	17%	4.85%
O=C1C(Cl)=C(Nc2ccc(S(=O)(=O)Nc3ccccn3)cc2)C(=O)c2ccccc21	99% (active)	99% (active)	99.3% (active)
O=S(=O)(/C=C/c1cccnc1)/C=C/c1cccnc1	0%	-3%	-1.65%
